Where “and” joins values, the source holds several entries; their conditions need not be identical. Identical values can stand only once. The campaign covered roughly 5,500 compounds. About 2,000 (36%) were called active. Roughly 18% stayed inconclusive and do not appear here. Rule as the data show it: active = normalized growth mostly below about 0.91 (no sharp cut-off); inconclusive = no clear call, values can overlap the other calls; inactive = mostly above about 0.92. This is one part of the list.
Assay: chemical genetic growth profiling, strain panel (AID 1159580);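 also: tested at 20 µM; growth read once vehicle control cultures reached saturation at 30 °C; 1 = growth at the plate median or of vehicle wells; lower values mean less growth of the strain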
Settings: S. cerevisiae deletion strains, growth OD

Measured: normalized growth

COc1cc2c(cc1OC)C(=O)OC2
inactive: locus YAL013W, strain DEP1, active compounds read low 1 | locus YAL021C, strain ccr4, active compounds read low 0.998 | locus YAL026C, strain drs2, active compounds read low 1.01 | locus YAL030W, strain snc1, active compounds read low 0.981 | locus YBL061C, strain skt5, active compounds read low 0.988 | locus YBR009C, strain hhf1, active compounds read low 0.992 | locus YBR021W, strain FUR4, active compounds read low 0.999 | locus YBR023C, strain chs3, active compounds read low 0.993 | locus YBR171W, strain sec66, active compounds read low 0.998 | locus YBR229C, strain ROT2, active compounds read low 1.01 | locus YBR231C, strain swc5, active compounds read low 0.98 | locus YBR279W, strain paf1, active compounds read low 0.997 | locus YCL011C, strain gbp2, active compounds read low 0.99 | locus YCL016C, strain dcc1, active compounds read low 0.987 | locus YCL029C, strain bik1, active compounds read low 1.01 | locus YCL061C, strain MRC1, active compounds read low 0.999 | locus YCL069W, strain vba3, active compounds read low 1 | locus YCR088W, strain abp1, active compounds read low 0.994 | locus YDL005C, strain med2, active compounds read low 0.988 | locus YDL035C, strain GPR1, active compounds read low 1.02 | locus YDL040C, strain nat1, active compounds read low 0.985 | locus YDL074C, strain BRE1, active compounds read low 0.985 | locus YDL101C, strain DUN1, active compounds read low 1.01 | locus YDL134C, strain PPH21, active compounds read low 0.999 | locus YDL185W, strain tfp1, active compounds read low 1.01 | locus YDL192W, strain arf1, active compounds read low 1 | locus YDR001C, strain nth1, active compounds read low 1.01 | locus YDR069C, strain doa4, active compounds read low 0.994 | locus YDR101C, strain arx1, active compounds read low 0.994 | locus YDR137W, strain rgp1, active compounds read low 0.967 | locus YDR150W, strain NUM1, active compounds read low 1 | locus YDR159W, strain sac3, active compounds read low 1.01 | locus YDR162C, strain NBP2, active compounds read low 0.985 | locus YDR195W, strain ref2 1 | locus YDR297W, strain sur2, active compounds read low 0.998 | locus YDR318W, strain mcm21, active compounds read low 1.02 | locus YDR334W, strain swr1, active compounds read low 0.976 | locus YDR335W, strain msn5, active compounds read low 1 | locus YDR388W, active compounds read low 1.01 | locus YDR392W, strain spt3, active compounds read low 0.997 | locus YDR502C, strain sam2, active compounds read low 0.983 | locus YEL003W, strain gim4, active compounds read low 0.999 | locus YEL037C, strain rad23, active compounds read low 0.994 | locus YEL061C, strain CIN8 (second series), active compounds read low 1.01 | locus YEL061C, strain CIN8, active compounds read low 1 | locus YER015W, strain faa2, active compounds read low 0.988 | locus YER016W, strain bim1, active compounds read low 0.999 | locus YER110C, active compounds read low 1.01 | locus YER111C, strain swi4, active compounds read low 0.996 | locus YER155C, strain BEM2 (second series), active compounds read low 0.992 | locus YER155C, strain BEM2, active compounds read low 1.01 | locus YER167W, strain BCK2, active compounds read low 1.03 | locus YFR010W, strain ubp6, active compounds read low 0.989 | locus YGL078C, strain dbp3, active compounds read low 0.984 | locus YGL086W, strain mad1, active compounds read low 1.03 | locus YGL167C, strain pmr1, active compounds read low 0.984 | locus YGL173C, strain kem1, active compounds read low 0.983 | locus YGL227W, strain vid30, active compounds read low 0.998 | locus YGL240W, strain doc1, active compounds read low 1.03 | locus YGL248W, strain PDE1, active compounds read low 1.01 | locus YGL253W, strain hxk2, active compounds read low 0.993 | locus YGR078C, strain PAC10, active compounds read low 0.987 | locus YGR135W, strain pre9, active compounds read low 0.961 | locus YGR229C, strain SMI1, active compounds read low 0.999 | locus YGR252W, strain gcn5, active compounds read low 1.06 | locus YHR013C, strain ard1, active compounds read low 0.988 | locus YHR027C, strain rpn1, active compounds read low 1 | locus YHR030C, strain SLT2, active compounds read low 1.01 and 0.973 | locus YHR079C, strain IRE1 (second series), active compounds read low 1.01 | locus YHR079C, strain IRE1, active compounds read low 0.984 | locus YHR094C, strain hxt1, active compounds read low 0.999 | locus YHR129C, strain ARP1, active compounds read low 1.01 | locus YHR142W, strain chs7, active compounds read low 0.972 | locus YHR200W, strain rpn10, active compounds read low 1 | locus YIL066C, strain RNR3, active compounds read low 1.02 | locus YIL073C, strain SPO22, active compounds read low 1.06 | locus YIL125W, strain kgd1, active compounds read low 0.99 | locus YIR030C, strain dcg1, active compounds read low 0.999 | locus YJL092W, strain hpr5, active compounds read low 0.999 | locus YJL095W, strain BCK1 (second series), active compounds read low 0.991 | locus YJL095W, strain BCK1, active compounds read low 0.996 and 0.98 | locus YJL115W, strain asf1, active compounds read low 1 | locus YJL129C, strain trk1, active compounds read low 1.03 | locus YJL134W, strain LCB3, active compounds read low 1 | locus YJL154C, strain vps35, active compounds read low 0.988 | locus YJL164C, strain tpk1, active compounds read low 0.996 | locus YJL166W, strain qcr8, active compounds read low 0.981 | locus YJL168C, strain set2, active compounds read low 1.01 | locus YJL187C, strain SWE1 (second series), active compounds read low 1 | locus YJR043C, strain POL32, active compounds read low 1.03 | locus YJR066W, strain TOR1, active compounds read low 0.977

— PubChem BioAssay AID1159580 (chemical genetic matrix, 2015)
